Bioassay records as filed in PubChem BioAssay.
In the library only some 2.1% were active in any assay of this set; here they are far more common.
Abeta rescue = qHTS for compounds that reverse cellular toxicity of Amyloid beta (A-beta) peptide in yeast: Primary Screen | Potency, µM (top dose mostly 46.1 µM), usual class: activators | 0.063% of 410,000 active | AID 1347071, 2019 | yeast expressing A-beta42, growth rescue, OD600, 48 h; response scale: 0% DMSO, 100% iron-clioquinol control; also: nearly all actives have a fitted effect of over 55% in size
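Yeast growth medium received pinned compounds, then yeast cells expressing toxic A-beta were added; plates incubated at 30 C for 48 hr. Growth read as absorbance at 600 nm, normalized to DMSO and equimolar FeCl3 plus clioquinol controls.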
aSyn yeast inh = qHTS of alpha-syn Inhibitors | Potency, µM (top dose mostly 46.1 µM), actives largely listed as activators | Yeast expressing alpha-synuclein, growth rescue, BacTiter-Glo, 24 h | AID 652106, 2013 | 0.14% of 370,000 active; also: nearly all actives have a fitted effect of over 65% in size
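Galactose-induced alpha-syn yeast (OD600=0.02, raffinose-pregrown) + pinned cpd, 24 hr, 30 deg C; growth by BacTiter-Glo luminescence. Growth restoration scores as activation.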
FUS yeast rescue = qHTS for Suppressors of FUS Proteinopathy: Primary screen using FUS-linked yeast assay; 0.24% of 390,000 active; Potency, µM (series often up to 76.6 µM), actives largely listed as activators; S. cerevisiae FUS-expressing, growth rescue, OD600, 24 h; also: nearly all actives have a fitted effect of over 55% in size
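Quantitative HTS measuring growth restoration of FUS-toxic yeast. Galactose-induced cells (OD 0.005) were exposed 24hr at 30C to compounds at several concentrations, then absorbance at 600 nm was recorded.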
TDP-43 yeast inh = qHTS of TDP-43 Inhibitors; TDP-43 expressing yeast growth rescue, BacTiter-Glo, 24 h; Potency, µM (series often up to 46.1 µM), hits mostly activators; 1.8% of 410,000 active; AID 652104, 2013; also: nearly all actives have a fitted effect of over 50% in size
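Galactose-induced TDP-43 yeast, OD600=0.02, compound pinned; 24 hr, 30 deg C; BacTiter-Glo luminescence for growth. Inhibitors of TDP-43 toxicity read as activators.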
Of the large screens only hits and unclear results are named; the others gave an inactive call; ! = a repeat was not active. Calls follow the shape of the dose curve; as a rule, active = well fitted curve in the direction sought with a large enough effect; inconclusive = small, poorly fitted or top-dose-only effect, or another doubt; inactive = no such curve, though single readings can be large; an effect the other way counts as inactive or inconclusive.

COc1ccc(OC)c(-c2nnc(-c3ccc(C)o3)o2)c1	TDP-43 yeast inh 13µM
Cc1ccc(C)c(-c2nnc(NC(=O)Cc3ccccc3)o2)c1	none
COc1ccc(C(=O)O/N=C(\N)c2ccccc2Cl)cc1OC	TDP-43 yeast inh inconclusive
COc1cc(/C=N/NC(=O)Cn2nnc3ccccc32)ccc1O	none
CC12CCC(O)CC1=CCC1C2CCC2(C)C3=NN=CC3CC12 (configuration not stated)	aSyn yeast inh inconclusive, TDP-43 yeast inh 16µM
CCCN(Cc1nnc(-c2ccccc2Cl)o1)C(=O)COc1ccc(Cl)cc1	TDP-43 yeast inh 35.5µM (no result: FUS yeast rescue)
COc1ccccc1-c1noc2ncnc(Nc3cccc(C)c3C)c12	TDP-43 yeast inh 18µM
COc1cc(C(O)c2nc(-c3ccccc3C)cs2)ccc1F (configuration not stated)	TDP-43 yeast inh inconclusive
O=C(Nc1nc(-c2ccc(Cl)cc2)cs1)C1CCCO1 (configuration not stated)	TDP-43 yeast inh inconclusive
COc1ccc(OC)c(C2=NOC(C(=O)Nc3c(C)n(C)n(-c4ccccc4)c3=O)C2)c1 (configuration not stated)	none
COC(=O)[C@]12C[C@H](CC(=O)NCC3CCCCC3)C(=O)N(Cc3cccc4ccccc34)C1=C[C@H](C1CCCC1)O[C@@H]2C	FUS yeast rescue 32µM (no result: Abeta rescue, aSyn yeast inh, TDP-43 yeast inh)
CNc1nc(Oc2ccc3sc(C)nc3c2)c2sccc2n1	TDP-43 yeast inh 20µM
COc1ccc(-c2nnc(NC(=O)c3ccc(S(=O)(=O)N4CCc5ccccc5C4)cc3)o2)cc1	none
COc1ccccc1N(O)C1CC(=O)N(c2ccc(Br)cc2)C1=O (configuration not stated)	FUS yeast rescue inconclusive, TDP-43 yeast inh 28.2µM
CC1=CCC2C(=O)N(c3cccc(C(=O)Nc4ccc(Cl)cc4)c3)C(=O)C2C1 (configuration not stated)	Abeta rescue 14µM, TDP-43 yeast inh inconclusive
COc1ccc(CN(CC2CCC(C(=O)O)CC2)C(=S)Nc2cc(C)ccc2C)cc1 (configuration not stated)	TDP-43 yeast inh 22.4µM
COc1ccccc1N1CCN(C(=O)c2cc3c(s2)CCC3)CC1	none
Cc1cc(Nc2ccccc2C)n2nc(Cc3ccc(Cl)cc3)nc2n1	TDP-43 yeast inh 18µM (no result: aSyn yeast inh)
Cc1ccc(-c2cc(C(=O)N3CCN(c4ccccc4O)CC3)c3ccccc3n2)cc1	none
COc1cc(OC)c(NC(=O)CCc2nc(-c3cccs3)no2)cc1Cl	TDP-43 yeast inh 20µM
CC(C)CC(NC(=O)OC(C)(C)C)c1cn([C@@H](CCCCNC(=O)OC(C)(C)C)C(=O)N2CCN(C(=O)OC(C)(C)C)CC2)nn1 (some centres not stated)	FUS yeast rescue 7.94µM
O=C1CSC(=S)N1c1cccc(O)c1	aSyn yeast inh inconclusive
COc1ccc(-c2nc(C)c(CCNS(=O)(=O)c3ccc(F)cc3)s2)cc1OC	TDP-43 yeast inh inconclusive
O=C(CCc1nc(-c2ccccc2F)no1)Nc1ccc(Oc2ccccc2)cc1	none
COc1ccc(C(=O)O/N=C(\N)c2ccccc2)c(OC)c1	TDP-43 yeast inh 14µM
COc1ccc(C(=O)NC(=S)NNC(=O)c2c(-c3ccccc3)noc2C)cc1OC	Abeta rescue 11.2µM, aSyn yeast inh inconclusive
OC(c1ccc(F)c(F)c1)c1nc(-c2csc3ccccc23)cs1 (configuration not stated)	TDP-43 yeast inh 16µM
COc1ccc(Cn2c(SCC(=O)N(C)Cc3ccccc3)nc3ccccc32)cc1	none (no result: aSyn yeast inh)
Cc1cc(Cl)ccc1-c1nc(NC(C)C)nc2ccsc12	aSyn yeast inh inconclusive, TDP-43 yeast inh 35.5µM
C=CCN1c2ccccc2C(=O)C(C)S1(=O)=O (configuration not stated)	none
COc1ccc(-n2c(SCC(=O)Nc3nccs3)nc3sc4c(c3c2=O)CCN(C)C4)cc1	FUS yeast rescue 28µM
Cc1cc(C)c(S(=O)(=O)NCC(c2cccs2)S(=O)(=O)c2ccccc2)c(C)c1 (configuration not stated)	TDP-43 yeast inh 2.8µM (no result: aSyn yeast inh)
COc1ccc(C2CC(O)(c3ccccc3)Oc3cc(OC)ccc32)cc1 (configuration not stated)	aSyn yeast inh inconclusive, TDP-43 yeast inh 20µM
O=c1c2ccccc2nc(-c2ccccc2)n1Cc1ccccc1	TDP-43 yeast inh 22µM
Cc1cc(C)c(NS(=O)(=O)c2ccc3c(c2)CC(C)N3C(=O)C2CCC2)c(C)c1 (configuration not stated)	FUS yeast rescue inconclusive, TDP-43 yeast inh 11.2µM (no result: aSyn yeast inh)
O=C(O)c1cccc(N2C(=O)CSC2=S)c1	aSyn yeast inh 35µM, TDP-43 yeast inh inconclusive
COc1ccc(C(C#N)c2ccc(Cl)nn2)cc1 (configuration not stated)	none
C=C1c2cccc(O)c2C(=O)C2C(=O)[C@]3(O)C(=O)C(C(N)=O)C(=O)[C@@H](N(C)C)[C@@H]3[C@@H](O)[C@H]12 (some centres not stated)	none
COc1ccc(NC2CCCN(C(=O)CN3CCOC3=O)C2)cc1OC (configuration not stated)	none
Cn1cnc([N+](=O)[O-])c1S(=O)(=O)c1cccc(Cl)c1	TDP-43 yeast inh 13µM
Nc1ncnc2nc(-c3ccc(N4CCOCC4)nc3)cc(-c3cccc(Br)c3)c12	aSyn yeast inh 21µM (no result: Abeta rescue, FUS yeast rescue, TDP-43 yeast inh)
Cn1c(=O)c2c(ncn2CC(=O)Nc2cc(S(=O)(=O)N3CCCCC3)ccc2Cl)n(C)c1=O	none (no result: FUS yeast rescue)
COc1cc(O)c2c(c1)OC(c1ccc(O)cc1)CC2=O (configuration not stated)	TDP-43 yeast inh 12.6µM
O=[N+]([O-])/C=C\c1ccc(N2CCOCC2)cc1	none
NC(=S)N/N=C/C=C/c1ccccc1	TDP-43 yeast inh 10µM
COc1cccc(CNS(=O)(=O)c2cc(Br)ccc2Br)c1	aSyn yeast inh inconclusive, TDP-43 yeast inh 18µM
Cc1cc(F)ccc1NC(=S)NC1CCCC1	none
CCC(=O)NC(=S)Nc1ccc(NC(=O)COc2ccccc2)cc1	TDP-43 yeast inh inconclusive (no result: FUS yeast rescue)
Cn1cnc([N+](=O)[O-])c1S(=O)(=O)Oc1ccccc1	TDP-43 yeast inh 13µM
CCOC(=O)C1=CN(Cc2cccc(F)c2)S(=O)(=O)NC1c1ccc(Br)cc1F (configuration not stated)	TDP-43 yeast inh 16µM
O=C1CSC(=S)N1c1ccccc1	none (no result: FUS yeast rescue)
COc1ccc(-c2nc3ccc(Cl)cn3c2Cc2ccccc2)cc1OC	none
COC(=O)C(/C=N/OCc1ccc([N+](=O)[O-])cc1)NC(=O)c1ccccc1 (configuration not stated)	none
O=C(CSc1ccc(-c2cccs2)nn1)N1CCCCCC1	Abeta rescue inconclusive, TDP-43 yeast inh 17.8µM (no result: FUS yeast rescue)
CC12CCC(=O)N1C(C(=O)Nc1nnc(SCc3ccc(F)cc3)s1)CS2 (configuration not stated)	none
Cc1cccn2c(=O)c(C=O)c(Cl)nc12	TDP-43 yeast inh 10µM
Cc1cccc(NC(=O)c2cnn(-c3ccccc3)c2C)c1C	none
COc1ccnc2c1c(=O)n(Cc1cccc(Cl)c1)c(=O)n2C	TDP-43 yeast inh inconclusive (no result: Abeta rescue)
O=C(COc1ccccc1)NCc1ccc2c(c1)CCN2C(=O)c1ccccc1	none (no result: aSyn yeast inh)
